Results taken from the supplement of paper PMC6853941.
Unmarked numbers belong to inactive results.

These compounds were tested on MCF10A (assay: perturbation Mahalanobis distance of morphological profile vs DMSO controls (Mahalanobis distance (SD units)); higher = stronger morphological change, active = 7 or more). Settings: screen batch: Batch1_Mahalanobis_Distance; 72 h.
Protocol: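 MCF10A cells were seeded onto drugs dispensed acoustically into 384-well plates, using one dose per drug chosen from its human peak plasma concentration, and incubated for 72 h at 37 °C. Cells were stained for DNA, tubulin and mitochondria and imaged; 78 CellProfiler features were extracted, plate-normalised and compared with DMSO wells.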
With `NCC(CC(=O)O)c1ccc(Cl)cc1` (stereo not drawn) [Baclofen] (4.7 µM) the “perturbation Mahalanobis distance” value was 1.93.
`NC(=O)CS(=O)C(c1ccccc1)c1ccccc1` (stereo not drawn) [Armodafinil] (27.1 µM) was tested, and the “perturbation Mahalanobis distance” value was 3.56.
`CCN(C(C)=O)c1cccc(-c2ccnc3c(C#N)cnn23)c1` [Zaleplon] (1.6 µM) was tested, and the “perturbation Mahalanobis distance” value was 2.43.
In the case of `COc1cc2c(cc1OC)C1CC(=O)C(CC(C)C)CN1CC2` (stereo not drawn) [Tetrabenazine] (10 µM), the “perturbation Mahalanobis distance” value is reported as 4.2.
`CN(C)C(=O)Oc1ccc[n+](C)c1` [Pyridostigmine  Bromide] (5.5 µM) was tested, and the “perturbation Mahalanobis distance” value was 2.83.
In the case of `NCC1(CC(=O)O)CCCCC1` [Gabapentin] (122.6 µM), the “perturbation Mahalanobis distance” value is reported as 2.06.
In the case of `C[C@]12Cc3cn[nH]c3C[C@@H]1CC[C@@H]1[C@@H]2CC[C@@]2(C)[C@H]1CC[C@]2(C)O` [Stanozolol] (62.7 µM), the “perturbation Mahalanobis distance” value is reported as 2.14.
In the case of `CC(C)(O)C(=O)Nc1ccc([N+](=O)[O-])c(C(F)(F)F)c1` [Hydroxyflutamide] (27.1 µM), the “perturbation Mahalanobis distance” value is reported as 5.03.
With `Cc1cccc([C@H](C)c2cnc[nH]2)c1C` [Dexmedetomidine] (42 µM) the “perturbation Mahalanobis distance” value was 2.48.
`C[C@]12CC[C@H]3[C@@H](CCC4=CC(=O)CC[C@@]43C)[C@@H]1CC[C@@H]2O` [Testosterone] (0.17 µM) was tested, and the “perturbation Mahalanobis distance” value was 3.32.
In the case of `CC[C@@H](CO)NC(=O)[C@@H]1C=C2c3cccc4[nH]cc(c34)C[C@H]2N(C)C1` [Methylergonovine] (44 µM), the “perturbation Mahalanobis distance” value is reported as 2.29.
`CN1C[C@H](C(=O)N[C@]2(C)O[C@@]3(O)[C@@H]4CCCN4C(=O)[C@H](Cc4ccccc4)N3C2=O)C[C@@H]2c3cccc4[nH]cc(c34)C[C@H]21` [Dihydroergotamine] (74 µM) was tested, and the “perturbation Mahalanobis distance” value was 2.63.
With `NC1CC1c1ccccc1` (stereo not drawn) [Tranylcypromine] (7.5 µM) the “perturbation Mahalanobis distance” value was 2.27.
`O=C1CC[C@@]2(O)[C@H]3Cc4ccc(O)c5c4[C@@]2(CCN3CC2CC2)[C@H]1O5` [Naltrexone] (0.44 µM) was tested, and the “perturbation Mahalanobis distance” value was 3.73.
In the case of `O=[N+]([O-])O[C@H]1CO[C@H]2[C@@H]1OC[C@H]2O[N+](=O)[O-]` [Isosorbide Dinitrate] (0.13 µM), the “perturbation Mahalanobis distance” value is reported as 2.18.
In the case of `CCC(C)C(C)(COC(N)=O)COC(N)=O` (stereo not drawn) [Mebutamate] (144.2 µM), the “perturbation Mahalanobis distance” value is reported as 2.17.
In the case of `O=C(O)CCCc1ccc(N(CCCl)CCCl)cc1` [Chlorambucil] (8.1 µM), the “perturbation Mahalanobis distance” value is reported as 2.75.
For `C[C@]12CC[C@H]3[C@@H](CC[C@@]45O[C@@H]4C(O)=C(C#N)C[C@]35C)[C@@H]1CC[C@@H]2O` [Trilostane] (308.7 µM), the “perturbation Mahalanobis distance” value was 3.36.
With `COC[C@@H](NC(C)=O)C(=O)NCc1ccccc1` [Lacosamide] (49.9 µM) the “perturbation Mahalanobis distance” value was 3.59.

Same assay, conditions: screen batch: Batch2_Mahalanobis_Distance; 72 h
`NCC(CC(=O)O)c1ccc(Cl)cc1` (stereo not drawn) [Baclofen] (4.7 µM) was tested, and the “perturbation Mahalanobis distance” value was 1.48.
In the case of `NC(=O)CS(=O)C(c1ccccc1)c1ccccc1` (stereo not drawn) [Armodafinil] (27.1 µM), the “perturbation Mahalanobis distance” value is reported as 2.45.
`CCN(C(C)=O)c1cccc(-c2ccnc3c(C#N)cnn23)c1` [Zaleplon] (1.6 µM) was tested, and the “perturbation Mahalanobis distance” value was 3.38.
`COc1cc2c(cc1OC)C1CC(=O)C(CC(C)C)CN1CC2` (stereo not drawn) [Tetrabenazine] (10 µM) was tested, and the “perturbation Mahalanobis distance” value was 3.85.
For `CN(C)C(=O)Oc1ccc[n+](C)c1` [Pyridostigmine  Bromide] (5.5 µM), the “perturbation Mahalanobis distance” value was 2.49.
`NCC1(CC(=O)O)CCCCC1` [Gabapentin] (122.6 µM) was tested, and the “perturbation Mahalanobis distance” value was 2.79.
In the case of `C[C@]12Cc3cn[nH]c3C[C@@H]1CC[C@@H]1[C@@H]2CC[C@@]2(C)[C@H]1CC[C@]2(C)O` [Stanozolol] (62.7 µM), the “perturbation Mahalanobis distance” value is reported as 3.12.
In the case of `CC(C)(O)C(=O)Nc1ccc([N+](=O)[O-])c(C(F)(F)F)c1` [Hydroxyflutamide] (27.1 µM), the “perturbation Mahalanobis distance” value is reported as 4.63.
In the case of `Cc1cccc([C@H](C)c2cnc[nH]2)c1C` [Dexmedetomidine] (42 µM), the “perturbation Mahalanobis distance” value is reported as 2.42.
For `C[C@]12CC[C@H]3[C@@H](CCC4=CC(=O)CC[C@@]43C)[C@@H]1CC[C@@H]2O` [Testosterone] (0.17 µM), the “perturbation Mahalanobis distance” value was 3.14.
With `CC[C@@H](CO)NC(=O)[C@@H]1C=C2c3cccc4[nH]cc(c34)C[C@H]2N(C)C1` [Methylergonovine] (44 µM) the “perturbation Mahalanobis distance” value was 3.37.
For `CN1C[C@H](C(=O)N[C@]2(C)O[C@@]3(O)[C@@H]4CCCN4C(=O)[C@H](Cc4ccccc4)N3C2=O)C[C@@H]2c3cccc4[nH]cc(c34)C[C@H]21` [Dihydroergotamine] (74 µM), the “perturbation Mahalanobis distance” value was 3.4.
For `NC1CC1c1ccccc1` (stereo not drawn) [Tranylcypromine] (7.5 µM), the “perturbation Mahalanobis distance” value was 3.55.
For `O=C1CC[C@@]2(O)[C@H]3Cc4ccc(O)c5c4[C@@]2(CCN3CC2CC2)[C@H]1O5` [Naltrexone] (0.44 µM), the “perturbation Mahalanobis distance” value was 3.37.
`O=[N+]([O-])O[C@H]1CO[C@H]2[C@@H]1OC[C@H]2O[N+](=O)[O-]` [Isosorbide Dinitrate] (0.13 µM) was tested, and the “perturbation Mahalanobis distance” value was 2.62.
With `CCC(C)C(C)(COC(N)=O)COC(N)=O` (stereo not drawn) [Mebutamate] (144.2 µM) the “perturbation Mahalanobis distance” value was 3.78.
With `O=C(O)CCCc1ccc(N(CCCl)CCCl)cc1` [Chlorambucil] (8.1 µM) the “perturbation Mahalanobis distance” value was 8.46 (active).
`C[C@]12CC[C@H]3[C@@H](CC[C@@]45O[C@@H]4C(O)=C(C#N)C[C@]35C)[C@@H]1CC[C@@H]2O` [Trilostane] (308.7 µM) was tested, and the “perturbation Mahalanobis distance” value was 2.45.
With `COC[C@@H](NC(C)=O)C(=O)NCc1ccccc1` [Lacosamide] (49.9 µM) the “perturbation Mahalanobis distance” value was 2.67.
